KB-3-1 tox: KB-3-1 parental cell cytotoxicity | KB-3-1 viability, CellTiter-Glo ATP luminescence, 72 h | hit rate 1.4% among 400,000 | AID 1347075 | Potency, µM (series often up to 46.1 µM), most hits filed as cytotoxic; further: nearly all actives have a fitted effect of over 60% in size
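Luminescent ATP read-out (CellTiter-Glo) measures survival of drug-naive KB-3-1 cells after 72 h compound exposure at 37 °C. Titration series was screened from lowest to highest concentration, with DMSO vehicle plates as background controls.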
TDP1 cell noCPT: qHTS for Inhibitors of human tyrosyl-DNA phosphodiesterase 1 (TDP1): qHTS in cells in absence of CPT. DT40 Tdp1-/- hTDP1 cells, no CPT, ATP luminescence, 48 h. Potency, µM (top dose mostly 46.2 µM), for inactives: at the highest dose activity change, negative = growth inhibition, actives largely listed as inhibitors. hit rate 15% among 420,000; further: nearly all actives have a fitted effect of over 55% in size
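No-CPT arm: Tdp1-/-;hTDP1 DT40 cells (400/well) plus compounds, incubated ≥48 hr at 37 °C. Readout CellTiter-Glo luminescence.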
HT1080 IDH1KD tx: kills HT-1080 cells with IDH1 knockdown | HT-1080 IDH1 knockdown viability, ATP luminescence, 48 h | Potency, µM (doses to about 46.1 µM), without a hit: at the highest dose activity, negative = toxicity, actives largely listed as cytotoxic | hit rate 2% among 360,000 | AID 686971;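 further: 0% = DMSO wells and -100% = cell-free medium wells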
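In this qHTS, HT-1080 cells depleted of IDH1 are exposed for 48 h at 37 °C to compound titrations. Toxicity is scored from CellTiter-Glo luminescence, with DMSO as full viability and medium alone as none.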
TDP1 cell CPT: growth inhibition of DT40 Tdp1-/-;hTDP1 cells with camptothecin (screen for TDP1 inhibitors). chicken DT40 Tdp1-/-;hTDP1 cells + 20 nM CPT, ATP luminescence, 48 h. Potency, µM (series often up to 46.2 µM), for inactives: top-dose activity change, negative = growth inhibition, usual class: inhibitors. hit rate 12% among 420,000. AID 686979; further: nearly all actives have a fitted effect of over 55% in size
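Cell growth measured by CellTiter-Glo luminescence after a minimum 48 h, 37 C compound exposure with 20 nM CPT in Tdp1-knockout DT40 cells stably expressing hTDP1, seeded 400/well; qHTS titration format.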
HT1080-NT tox: kills 2HG-producing HT-1080-NT fibrosarcoma cells. Potency, µM (highest dose often 46.1 µM), for the others: at the top dose activity, negative = less viability, actives largely listed as cytotoxic. AID 686970. hit rate 1.6% among 360,000. HT-1080-NT fibrosarcoma viability, CellTiter-Glo ATP luminescence, 48 h;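 further: NT is the 2HG producing partner of a matched IDH1 knockdown line; 0% = DMSO-treated cells and -100% = media-only wells without cells; nearly all actives have a fitted effect of over 55% in size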
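Read-out is CellTiter-Glo luminescence after 10 minutes at room temperature, following 48 hours' compound treatment of HT-1080-NT cells (750 cells/well, RPMI, 5% FBS, 37 degrees C).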
KB-V1 cytotox: KB-V1 MDR subline cytotoxicity | Potency, µM (titrated, usually from 46.1 µM), most hits filed as cytotoxic | hit rate 3.4% among 400,000 | KB-V1 MDR cells viability, CellTiter-Glo, 72 h; further: nearly all actives have a fitted effect of over 60% in size
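KB-V1 MDR subline cells in DMEM (phenol-red free, 10% FBS) exposed to compounds in qHTS concentration series for 72 h at 37 degrees C. Viability read by CellTiter-Glo luminescence; concentration-effect curves fitted after normalization and correction.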
The depositor's hits bear a star; i = inactive; ? = inconclusive; / = no result given. Shown are actives, neighbours in structure and some others; about 19% of the full set was active somewhere. The call rests on the fitted dose curve; in most records, active means well fitted curve in the direction sought with a large enough effect; inconclusive means small, poorly fitted or top-dose-only effect, or another doubt; inactive means no such curve, though single readings can be large; an effect the other way counts as inactive or inconclusive. Unless noted, on the % scale 0 is the no-effect control and ±100 the full control effect; potency means the concentration at half of the fitted maximal effect.

SMILES | KB-3-1 tox | TDP1 cell noCPT | HT1080 IDH1KD tx | TDP1 cell CPT | HT1080-NT tox | KB-V1 cytotox
COc1ccc(-c2cn(-c3ccc(SC(F)F)cc3)c3[n+]2CCC3)cc1OC | i | 18µM* | 4% | ? | 10% | i
COc1ccc(CN(C)C(=O)c2ccc(COc3ccccc3)cc2)c(OC)c1 | i | 9.2µM* | -11% | 18µM* | -8% | i
CN(C)CC1CCCCC1OC(=O)c1ccc(Cl)cc1 (stereo not drawn) | i | ? | 2% | -16% | 0% | ?
Nc1cc([N+](=O)[O-])ccc1OCc1ccccc1 | i | ? | -15% | 18µM* | -3% | ?
O=C(O)CCCCCNC(=O)CSc1nnc(-c2ccco2)n1-c1ccccc1 | i | 17% | 6% | -3% | 6% | i
COc1ccc2nc(NC(=O)c3nc(S(=O)(=O)Cc4ccc(C)cc4)ncc3Cl)sc2c1 | / | 2.3µM* | / | 1.6µM* | / | /
COc1cc(NC(=O)c2nnn(CC(=O)Nc3ccccc3)c2N)cc(OC)c1 | / | -8% | / | 6% | / | /
CCn1cc(SCC(=O)N2CCc3ccccc32)c2ccccc21 | i | 21µM* | 0% | ? | -11% | i
CCCCOC(=O)C1=C(C)Nc2ncnn2C1c1ccc(OCC)c(OC)c1 (stereo not drawn) | i | -21% | 7% | -22% | 7% | 4.6µM*
O=C(c1ccc2c3c(cccc13)C(=O)N(O)C2=O)N1CCCCC1 | ? | 7.3µM* | 4% | 8.2µM* | 7% | i
COc1ccc(/C=C/c2nc3ccccc3n2Cc2ccccc2OC)cc1 | ? | 8.2µM* | 16µM* | 7.3µM* | 16µM* | ?
CC1(OC(=O)CCc2ccccc2)C(=O)C=C2C=C(c3ccc(C#N)cc3)N(CCN3CCOCC3)C=C2C1=O (stereo not drawn) | i | -2% | 9% | -4% | 3% | i
CN(C)c1ccc(C(C(=O)NCC2CCCO2)N(Cc2ccccc2)C(=O)c2snc(C(N)=O)c2N)cc1 (stereo not drawn) | i | 18µM* | -1% | 10µM* | -19% | ?
COc1cccc(OC)c1OCCCCN1CCCC1 | i | -18% | 12% | -15% | 17% | i
CC(Sc1ccc(S(=O)(=O)N2CCN(C)CC2)cn1)C(=O)NC1CCCCC1 (stereo not drawn) | i | -3% | 1% | -2% | -2% | i
CCCCN(CC)CCCNC(=O)CCN1N=C(c2ccc(OC)cc2)CCC1=O | / | -12% | / | -1% | / | /
Cc1cccc(-c2nc3c(c(SCC(=O)N(C)C)n2)CCCC3)c1 | i | 16µM* | 16% | ? | 7% | ?
COc1ccc(-c2c(C)c3ccc(O)c(CN4CCCC4)c3oc2=O)cc1 | / | 15µM* | / | ? | / | /
Cn1nnnc1SCC(=O)Nc1ncc(Cl)cc1Cl | i | -6% | 7% | 8% | 7% | i
Cc1cn(CC(=O)NCCCc2ccccc2)c(=O)[nH]c1=O | i | -15% | 1% | -5% | 2% | i
Cc1ccc(Oc2ccc(/C=N/O)cn2)cc1 | i | 16µM* | 13% | 23µM* | 1% | i
Cc1cc(C)cc(OCC(=O)Nc2c(C)ccc3nsnc23)c1 | i | -25% | / | ? | / | i
O=C(NCCc1c[nH]c2ccccc12)c1ccc(Cl)cc1 | i | ? | -4% | -6% | 1% | i
Cc1cc(C)c(C)c(OCCOCCNCc2ccccc2)c1 | i | 18µM* | -10% | ? | -17% | 15µM*
CCn1c(-c2csc3ccccc23)n[nH]c1=S | 18µM* | ? | -1% | ? | -2% | 7.3µM*
SMILES | KB-3-1 tox | TDP1 cell noCPT | HT1080 IDH1KD tx | TDP1 cell CPT | HT1080-NT tox | KB-V1 cytotox
CCn1cc(C(=O)NCCCO)c(=O)c2cc(F)c(N3CCN(C)CC3)cc21 | i | -20% | 6% | -28% | 11% | i
O=C1c2ccccc2C(=O)C1c1nccc2ccccc12 | ? | 12µM* | -6% | 10µM* | -4% | ?
CC(NC(=O)c1ccco1)C(c1cccs1)N1CCN(c2ccccc2F)CC1 (stereo not drawn) | i | ? | 5% | ? | -27% | i
COc1ccccc1NC(=O)C(C)Nc1ccc(C)c(Cl)c1 (stereo not drawn) | ? | ? | -6% | -15% | -18% | ?
C/C(=N\Nc1nc(N2CCCCC2)nc(N2CCOCC2)n1)c1ccccc1O | ? | 21µM* | 18µM* | ? | ? | 16µM*
Cn1cc(-c2ccc(C(=O)NCc3cccc(Cl)c3)c3occc23)cn1 | i | ? | -22% | ? | -20% | i
O=C(N/N=C/c1c(Cl)cccc1Cl)c1ccc(F)cc1 | i | -17% | -2% | -10% | 18% | i
COc1ccc(Oc2c(C)oc3c(CN4CCOCC4)c(O)ccc3c2=O)cc1 | i | -18% | 4% | -8% | 6% | i
